# In the supplement of paper PMC10338343:
# ± gives the standard deviation.
# Experiments:
# [1] = tested on: MILI (PIWIL2) piRISC loaded with L1MC piRNA (26 nt); assay: pre-steady-state target cleavage rate (min^-1); guide: L1MC piRNA 5'p-UAACUAAAUACUAUGCAAGCUGUAGG; higher = faster piRNA-guided slicing of the target;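 note: 1 nM active piRISC with 0.1 nM target library at 33 °C single turnover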
# Method in brief: (§1)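 In this Cleave-'n-Seq assay, uncleaved targets were sequenced and normalised to depth and to weakly complementary targets. They came from a transcribed, DNA-blocked target RNA library […] mixed with 1 nM active affinity-purified piRISC carrying one synthetic guide, with or without 500 nM GTSF1 partner protein, in HEPES–potassium acetate buffer at 33 °C for 0–8 or 0–960 min. After three trials were pooled and k3 was capped at 0.0001 min^-1, the pre-steady-state cleavage rate was obtained from a burst-and-steady-state fit.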
# [2] = tested on: EfPiwi piRISC loaded with L1MC piRNA (26 nt); assay: pre-steady-state target cleavage rate (min^-1); auxiliary factor: 500 nM Ephydatia muelleri Gtsf1; guide: L1MC piRNA 5'p-UAACUAAAUACUAUGCAAGCUGUAGG; MIWI and MILI are mouse PIWI proteins and EfPiwi is from a freshwater sponge; tags in brackets are library labels; higher = faster piRNA-guided slicing of the target
# Method in brief: as §1
# [3] = auxiliary factor: 500 nM mouse GTSF1
# [4] = auxiliary factor: none (no GTSF1)
Sequence,"pre-steady-state target cleavage rate [1, 3]","pre-steady-state target cleavage rate [1, 4]",pre-steady-state target cleavage rate [2]
UCCUCCUACAGCUUGCAUAGUACUUAGUUA,0.277 ± 0.018,0.00759 ± 0.002,0.013 ± 0.0053
UCCUGGUACAGCUUGCAUAGUAUUUAGUUC [g2:g24:cont:t1C],0.3 ± 0.016,0.0117 ± 0.0049,0.0096 ± 0.0039
UCCUGCUUCAGCUUGCAUAGUUUUUAGUUA,0.0646 ± 0.011,0.00355 ± 0.0025,0.00715 ± 0.0025
UCCUGGAACAGCUUCCUUAGUAUUUAGUUA,0.214 ± 0.018,0.00562 ± 0.002,0.00362 ± 0.002
UCCUCCUACAGCAUGCAUAGUAUUUAGUUA,0.316 ± 0.021,0.0117 ± 0.0029,0.0743 ± 0.019
UCCUGGAUGAGCUUGCAUUGUAUUAAGUUA,0.0879 ± 0.017,0.00381 ± 0.0027,0.0041 ± 0.0035
UCCUGGAUCAGCUUGCAUAGUAUUUAGUGA,0.237 ± 0.021,0.006 ± 0.0028,0.0182 ± 0.0068
